Screening data as filed in PubChem BioAssay.
POLH inh: blocks human DNA polymerase eta activity; Q9Y253; Potency, µM (doses to about 114 µM), hits mostly inhibitors; actives 1.2% (n = 390,000); recombinant Pol eta, fluorescent DNA replication assay
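Fluorescent replication assay: 50 nM final substrate added after a 15 min room-temperature compound preincubation with 10 nM enzyme. Signal taken at 0 min and again at 10 min.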
KAT2A inh: blocks human GCN5L2 histone acetyltransferase; Potency, µM (series often up to 58.9 µM), hits mostly inhibitors; GCN5L2 HAT assay, ThioGlo1 CoA-SH fluorescence; actives 0.21% (n = 390,000); Q92830
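Fluorescence readout, Ex340nm/Em540nm: ThioGlo1 (50uM final) reacts with free CoA thiol released as 20nM GCN5L2 acetylates H3(1-25) peptide (75uM) using acetyl-CoA (70uM). Compound and enzyme sat 15 min beforehand; 20 min room-temperature reaction.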
POLB inh: inhibitors of human DNA polymerase beta | actives 1.3% (n = 340,000) | Potency, µM (highest dose often 114 µM), actives largely listed as inhibitors | AID 485314 | P06746 | Pol beta primer extension/strand displacement, fluorescence kinetic
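Pol beta (10 nM) and compounds were preincubated 15 min at room temperature, then 50 nM substrate (final) started primer extension/strand displacement. Reads were taken at 0 and 10 min; concentration-response data were fitted to a four-parameter Hill equation.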
Pol kappa inh: inhibitors of human DNA polymerase kappa. Q9UBT6. purified Pol kappa, fluorescent DNA synthesis assay, 10 min. AID 588579. actives 0.53% (n = 400,000). Potency, µM (top dose mostly 107 µM), actives largely listed as inhibitors
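Fluorescent qHTS in 1536-well format: enzyme (10 nM) and compound sat 15 min at room temperature before 50 nM substrate (final) was added. Signal taken at 0 and 10 min; no-enzyme buffer wells were negative controls.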
POLI inh: inhibitors of human DNA polymerase iota | Q9UNA4 | Pol iota fluorescent replication assay, 10 min | Potency, µM (top dose mostly 115 µM), hits mostly inhibitors | actives 1% (n = 390,000) | AID 588590
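Fluorescent replication assay read twice, at 0 min and 10 min after adding 50 nM (final) substrate. Enzyme (10 nM) and compounds were first incubated 15 min at room temperature; enzyme-free buffer wells were negative controls.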
GLS inh: inhibitors of human glutaminase (GLS); AID 624170; O94925; GLS enzymatic activity, qHTS titration; Potency, µM (doses to about 45.5 µM), actives largely listed as inhibitors; actives 0.21% (n = 410,000)
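Compounds were pin-transferred onto hKGA, after which L-glutamine (1 mM solution) and a detection mix of glutamate oxidase, HRP and Amplex Red were added. Initial and 30 min RT fluorescence reads were collected.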
Each line names hits and unclear results; the compound was inactive in the other large screens. The list is not random: actives were taken first. Their share in the collection is about 2.4%. Calls come from the whole dose curve; as a rule, active = well fitted inhibition curve with a large enough effect; inconclusive = small, poorly fitted or top-dose-only effect, or another doubt; inactive = no such curve, though single readings can be large or run the other way.

O=C(Cc1cccc(F)c1)NO	none (no result: POLH inh, KAT2A inh, POLB inh, GLS inh)
COc1ccc(S(=O)(=O)Nc2ccccc2C)cc1	none
Cc1ccnc2c(N)cccc12	none (no result: POLH inh, KAT2A inh, POLB inh, GLS inh)
Cn1c(N2CCN(c3ccccn3)CC2)nc2c1c(=O)n(Cc1ccc(Cl)cc1)c(=O)n2C	GLS inh inconclusive
O=C(COC(=O)c1ccc2c(c1)C(=O)N(Cc1ccncc1)C2=O)Nc1ccccc1[N+](=O)[O-]	POLH inh inconclusive, POLB inh 35µM, POLI inh 22µM
O=C(C[n+]1ccncc1)c1ccc(Br)cc1	none (no result: POLH inh, KAT2A inh, POLB inh, GLS inh)
CC(C)CCNC(=O)c1ccc2c(c1)NC(=O)C(CS(=O)(=O)Cc1cccc(Br)c1)N2 (stereo unspecified)	POLB inh 10µM, POLI inh inconclusive
Cc1ccc(-c2nn(CCC(=O)O)cc2/C=C\C(=O)c2ccc(Br)cc2)cc1	POLH inh 79µM, POLI inh 40µM
Oc1ccc(/C=N/N(c2ccccc2)c2ccccc2)c(O)c1O	POLB inh 5µM (no result: POLH inh, Pol kappa inh, POLI inh, GLS inh)
COc1ccc(CN2CCN(Cc3ccc(C)cc3)C(CCO)C2)cc1OC (stereo unspecified)	none
Cc1cc(NS(=O)(=O)c2ccc(NC(=O)/C=C/c3ccccc3)cc2)nc(C)n1	none (no result: POLB inh)
COC(=O)[C@@H]1C[C@@]2(Br)c3ccccc3N(S(=O)(=O)c3ccccc3)[C@H]2N1C(=O)OC	POLI inh 89µM (no result: KAT2A inh, POLB inh)
COc1ccc(/C=N/Nc2nn3cnnc3c3ccccc23)cc1	POLH inh inconclusive, POLB inh 1.8µM, GLS inh inconclusive
CCOc1ccc(CCNC(=O)c2nc(-c3cccc(F)c3)n3c2CCCCC3)cc1OCC	Pol kappa inh 89µM, POLI inh inconclusive
COC(=O)c1ccc(COc2ccc3c(C)c(C)c(=O)oc3c2)o1	POLB inh 56µM, POLI inh inconclusive
Cc1ccnc2ccc3ccccc3c12	POLI inh inconclusive (no result: POLH inh, KAT2A inh, POLB inh, GLS inh)
Cc1ccccc1NC(=O)c1nc(S(=O)(=O)Cc2ccccc2F)ncc1Cl	none (no result: POLH inh, KAT2A inh, POLB inh, GLS inh)
O=C(c1cccc(N2C(=O)C3CC=CCC3C2=O)c1)N1CCN(c2ccccc2)CC1 (stereo unspecified)	POLB inh 45µM
CCOC(=O)Nc1sc2c(c1C#N)CCC(C)C2 (stereo unspecified)	none
N#C/C(=C(/O)c1ccco1)c1nc2ccccc2s1	none
O=C(COc1ccccc1C(=O)Nc1ccccc1)NCCCCc1ccccc1	none (no result: POLH inh, KAT2A inh, POLB inh, GLS inh)
COc1cc(/C=C2/SC(=S)N(Cc3ccccc3)C2=O)cc(Cl)c1O	POLH inh inconclusive, POLB inh 40µM
COC(=O)c1c(C)c2c(c(C)c1O)OC(=O)c1c(C)c(Cl)c(O)c(Cl)c1O2	KAT2A inh inconclusive (no result: POLH inh, POLB inh, POLI inh, GLS inh)
Cc1cc2nccc(C)c2cc1C	none (no result: POLH inh, KAT2A inh, POLB inh, GLS inh)
Cc1cc2oc(C(=O)N(Cc3ccc(N(C)C)cc3)CC3CCCO3)c(C)c2cc1Cl (stereo unspecified)	none
CC(=O)c1cccc(N(C(=O)Cn2nnc3ccccc32)C(C(=O)NC2CCCCC2)c2cn(C)nc2C)c1 (stereo unspecified)	GLS inh 7.9µM
O=c1c2c(nc3c(-c4ccc(Cl)cc4)c[nH]n13)CCC2	POLB inh 89µM
O=C1CSC(=S)N1/N=C/c1ccc(Cl)c([N+](=O)[O-])c1	KAT2A inh inconclusive, POLB inh 22.4µM (no result: POLH inh, Pol kappa inh, POLI inh, GLS inh)
S=c1[nH]nc(-c2ccc(Cl)cc2)n1/N=C/C=C/c1ccco1	POLH inh inconclusive, POLB inh 25µM
CCC(C)NC(=O)c1ccc2nc(Cc3ccccc3)oc2c1 (stereo unspecified)	GLS inh inconclusive
